# Compounds with a hit are over-represented: about 1.6% of the library has one in this group of screens.
# KCNQ2 inh: blocks the rat KCNQ2 potassium channel. O88943. CHO-K1 KCNQ2, FluxOR thallium flux, 20 min; hits give low values. B-score at 10 µM. 1.1% of 310,000 active;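 active = fluorescence ratio B-score at most minus 3 library SDs, with starting brightness B-score within 2 library SDs, cut at about -5.5 in these data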
# KCNQ2 enhance: KCNQ2 (rat) channel potentiation. 0.54% of 310,000 active. O88943. B-score at 10 µM. CHO-K1 KCNQ2, FluxOR thallium flux fluorescence; hits give high values;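 active = fluorescence ratio B-score at least 3 SD of library B-scores, with initial fluorescence B-score within 3 of them, cut at about 5.3 in these data; same plate scores as AID 2156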;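 also: B-score of peak minus minimum over baseline fluorescence ratio after K+ and Tl+ stimulus; positive B-score means potentiation of KCNQ2 with more thallium influx and brighter signal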
# An asterisk follows results filed as active; i = inactive; . = not tested or not shown.
SMILES,KCNQ2 inh,KCNQ2 enhance
O=C(Nc1cc(C(F)(F)F)ccc1N1CCOCC1)C1Cc2ccccc2CN1C(=O)c1ccco1 (configuration not stated),-6.45*,-6.45
CC(C)(C)NC(=O)CSc1nnc(-c2ccncc2)n1Cc1ccccc1,i,1.77
CN(C)c1ccc(CNCCC(Cc2ccccc2)c2ccco2)cc1 (configuration not stated),i,.
CCCC[C@@H]1CNC(=O)C(=O)N1CCCc1cc(OC)c(OC)c(OC)c1,i,0.48
CC1CCC(NC(=O)C(Cc2ccccc2)n2cccc2)CC1 (configuration not stated),-5.82*,-5.82
CCC1CCCCN1C(=O)c1ccc([N+](=O)[O-])o1 (configuration not stated),i,.
CC(C)(CNC(=O)Cc1ccc(NS(=O)(=O)c2cccc(C(F)(F)F)c2)cc1)N1CCOCC1,i,.
O=C(C[n+]1ccc(-c2ccccc2)cc1)Nc1ccc([N+](=O)[O-])cc1,i,0.41
COc1cccc(C(=O)NCC(c2ccco2)N2CCOCC2)c1 (configuration not stated),i,1.88
COc1ccc(CCN2CCCC(CN(C)Cc3cc(OC)ccc3OC)C2)cc1 (configuration not stated),i,1.5
Cc1ccc(C)n1-n1cnc2sc3c(c2c1=O)CCCCC3,-7.47*,-7.47
CCn1c(CC(=O)Nc2ccccc2)nnc1SCC(=O)Nc1ccccc1C(=O)OC,i,0.48
COc1ccc(NC(=O)Cn2ncn3nc(-c4ccc(OC)cc4)cc3c2=O)cc1,i,0.41
c1ccc(-c2n[nH]c(-c3ccccn3)n2)nc1,i,0.82
C=CCOc1cccc(/C=C/c2nc3ccccc3c(=O)[nH]2)c1,i,.
Cc1cccc(-c2oc3ccc(-c4ccc5c(c4)OCO5)cc3c2C(=O)OCc2ccc(O)cc2)c1,i,0.89
O=C(Nc1cccnc1Cl)c1cc(-c2cccc(O)c2)on1,i,.
Cc1cccc(CN2CCN(C(c3ccccc3)c3ccc(Cl)cc3)CC2)c1 (configuration not stated),-5.94*,-5.94
CC(=O)Nc1ccc(S(=O)(=O)NCc2nc(-c3ccccc3C)no2)cc1,i,0.03
O=C(CCc1nc(-c2ccccc2Cl)no1)NC1CCCCC1,i,0.36
CCOc1cc(C(c2c(C)[nH][nH]c2=O)c2c(C)[nH][nH]c2=O)ccc1OC(=O)c1cccc([N+](=O)[O-])c1,i,.
COc1ccccc1COCC(O)CNCCc1ccc(C(F)(F)F)cc1 (configuration not stated),i,.
CCOc1ccc(CCn2c(-c3ccco3)nc3ccccc3c2=O)cc1OCC,-6.88*,-6.88
CCSc1nc(=S)cc(C)[nH]1,i,12.9*
Cc1ccc(Cl)cc1N1CCN(C(=O)c2cn(C)c(=O)c3c2c2ccccc2n3C)CC1,-7.5*,-7.5
SMILES,KCNQ2 inh,KCNQ2 enhance
CCc1ccc(-c2cn(-c3nc(C)cc(C)n3)c(=N)o2)cc1,-6.37*,-6.37
CC1(C)Cc2nc(-c3ccccc3)nc(SCC(=O)N3CCOCC3)c2CO1,i,.
Cc1ccc(N2C(=O)N(CC(=O)NC(c3ccccc3)c3ccccc3)C(=O)C2C)cc1 (configuration not stated),-5.96*,-5.96
CCCCN1C(=O)/C(=C2\SC(N3CCCCC3)=NC2=O)c2ccccc21,i,0.48
O=C1CC(NS(=O)(=O)c2cccs2)CN1c1cccc(F)c1 (configuration not stated),i,1.16
CCCN1CCN(CCCNC(=O)c2ccc3c(=O)n(CCc4ccccc4)c(=O)[nH]c3c2)CC1,i,.
O=C1C2=C(CCCC2)C(=O)N1c1cccc(OCCBr)c1,i,7.77*
CCOc1ccc2nc(N3C(=O)/C(=C/c4ccccc4)NC3=S)sc2c1,i,20.5*
Cc1ccc(C)c(N2CCN(C(=O)c3ccc(CS(=O)(=O)c4ccccc4C)o3)CC2)c1,-6.49*,-6.49
N#Cc1nc(COc2ccc(F)cc2)oc1N1CCCC1,i,.
CC1CN(c2ccc([N+](=O)[O-])nc2)CC(C)O1 (configuration not stated),i,0.97
COc1ccccc1CC(=O)N(Cc1ccccc1)c1cccc(C)c1,i,.
CCc1ccc(/C=C2/C(=O)N(C)C(=S)N2CC(=O)OC)s1,-5.95*,-5.95
CCSC1=C(C#N)C(c2ccc(C)o2)CC(=O)N1 (configuration not stated),i,.
Cc1ccc(CC(CC(=O)O)C(=O)NCc2ccccc2)cc1 (configuration not stated),i,.
O=C(N1CCN(Cc2ccccc2)CC1)C12CC3CC(CC(C3)C1)C2,-5.61*,-5.61
COC(=O)c1ccc(-n2c(C)ccc2-c2ccccc2)cc1,-6.6*,-6.6
CC(C)(C)OC(=O)NCCc1nnc(SCc2ccccc2Cl)o1,i,.
COc1ccc(NC(=O)/C(Cl)=C(/Cl)S(=O)(=O)Cc2ccccc2)cn1,i,5.5*
Cc1cc(C)n(-c2nc3ccccc3nc2NCCc2ccccc2)n1,-7.46*,-7.46

# From PubChem BioAssay
